Measured values as given in the supplement of paper PMC11482750.
± gives the standard deviation of the averaged measurements.

Columns and labels:
Experiment in all cases: control-subtracted net OSN firing rate; higher = stronger neuronal activation
Settings in all cases: odorant dilution (vol/vol): 1/100
phenethyl acetate = compound: CC(=O)OCCc1ccccc1 [phenethyl acetate]
In short: (§1)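 Responses come from single sensillum recordings of palp or antennal olfactory sensory neurons in 1–5-day-old fed female Scaptomyza species or D. melanogaster wild-type, mutant or at1 empty-neuron lines with Or42a homologs. Stimuli were 1 s pulses of odorant at 1:100 vol/vol in mineral oil or dimethyl sulfoxide into 16 ml/min filtered air. Spikes from 0.2 s after onset, counted over 0.5 s, were background-subtracted, doubled, solvent-corrected and averaged over replicates.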

fenchone = compound: CC12CCC(C1)C(C)(C)C2=O [fenchone]
In short: as §1

2-hexanol = compound: CCCCC(C)O [2-hexanol]
In short: as §1

4-ethylguaiacol = compound: CCc1ccc(O)c(OC)c1 [4-ethylguaiacol]
In short: as §1

methyl salicylate = compound: COC(=O)c1ccccc1O [methyl salicylate]
In short: as §1

guaiacol = compound: COc1ccccc1O [guaiacol]
In short: as §1

phenethyl alcohol = compound: OCCc1ccccc1 [phenethyl alcohol]
In short: as §1

| Target | control-subtracted net OSN firing rate (phenethyl acetate) [spikes/s] | control-subtracted net OSN firing rate (fenchone) [spikes/s] | control-subtracted net OSN firing rate (2-hexanol) [spikes/s] | control-subtracted net OSN firing rate (4-ethylguaiacol) [spikes/s] | control-subtracted net OSN firing rate (methyl salicylate) [spikes/s] | control-subtracted net OSN firing rate (guaiacol) [spikes/s] | control-subtracted net OSN firing rate (phenethyl alcohol) [spikes/s] |
| --- | --- | --- | --- | --- | --- | --- | --- |
| Canton-S (D. melanogaster) pb2a | 0.286 ± 4.5 | 166 ± 26 | 3.43 ± 4.9 | 4.86 ± 4.6 | 3.43 ± 3.4 | 6.86 ± 8.1 | 6.29 ± 5.3 |
| Canton-S (D. melanogaster) pb2b | -3.43 ± 6.8 | -6.86 ± 10 | -2.57 ± 8.5 | -1.43 ± 7.1 | 10.6 ± 10 | 145 ± 52 | 1.14 ± 10 |
| S. hsui pb2b-like | 3 ± 4.9 | 0.667 ± 7.2 | 20 ± 18 | 1.67 ± 2.9 | 103 ± 43 | 111 ± 23 | 17.3 ± 21 |
| S. pallida pb1a-like | 26.7 ± 30 | -3.67 ± 8.8 | 88.3 ± 13 | 0.667 ± 8.8 | 15.3 ± 34 | 42 ± 22 | 23 ± 38 |
| S. pallida pb3a-like | -17.3 ± 8.2 | -13 ± 14 | 94.3 ± 19 | -8 ± 7.3 | 6.33 ± 15 | -11.7 ± 15 | -15.7 ± 12 |
| S. montana pb2b-like | -2.33 ± 4.8 | -7.33 ± 4.5 | 16.7 ± 14 | 16 ± 12 | 106 ± 35 | 107 ± 49 | 18.3 ± 17 |
| S. flava pb1a-like | 7.33 ± 6.5 | 1.33 ± 6.5 | 111 ± 28 | -5 ± 7.8 | 6.67 ± 15 | 4 ± 10 | 82.7 ± 46 |
| S. flava pb3a-like | 160 ± 17 | -2.67 ± 5.6 | 6 ± 10 | -3.33 ± 9.6 | 5.67 ± 12 | -5.33 ± 6.2 | -3.33 ± 6.8 |
| S. pallida pb2b-like | -0.333 ± 8.7 | -3.33 ± 8.8 | 27 ± 9.9 | 24 ± 19 | 72 ± 19 | 75.7 ± 20 | 15 ± 11 |
| Canton-S (D. melanogaster) pb3b | 153 ± 48 | -2.83 ± 8.6 | 1.5 ± 8.7 | 0 ± 8.9 | 0.833 ± 6.5 | -2.5 ± 6.4 | 1.33 ± 8.5 |
| S. flava pb2a-like | 3 ± 11 | 213 ± 48 | 5.67 ± 11 | 1.67 ± 6.6 | 3 ± 8.7 | 0 ± 13 | 1.33 ± 4.7 |
| S. hsui pb1a-like | 13.3 ± 16 | -0.333 ± 6.4 | 96 ± 27 | 13.7 ± 5.3 | 14.7 ± 17 | 16 ± 8.3 | 29.7 ± 22 |
| S. pallida pb3b-like | -18.7 ± 18 | -17 ± 12 | -5.67 ± 12 | -9.33 ± 13 | 14.7 ± 24 | -12.7 ± 18 | -9.33 ± 19 |
| S. hsui pb2a-like | 1 ± 7.1 | 140 ± 16 | 6 ± 8 | 3.33 ± 7.3 | 6.33 ± 3.2 | 8 ± 7.5 | 3.67 ± 9.2 |
| S. hsui pb3a-like | -5.67 ± 12 | -7 ± 11 | 145 ± 27 | -3.33 ± 10 | 8 ± 8.1 | -5.33 ± 14 | -0.333 ± 7.4 |
| Canton-S (D. melanogaster) pb1b | -2 ± 8.4 | 1.33 ± 9.9 | -6.67 ± 6.2 | 110 ± 36 | -3.78 ± 12 | 38 ± 29 | 4.67 ± 5.4 |
| Canton-S (D. melanogaster) pb1a | 7.11 ± 7.8 | 0 ± 8.1 | 68.7 ± 32 | 1.78 ± 9.1 | 6.22 ± 13 | 5.33 ± 8.1 | 4 ± 8.7 |
| S. pallida pb2a-like | 5 ± 5.3 | 137 ± 13 | 5.67 ± 6.6 | 5.33 ± 4.8 | 6.33 ± 3.9 | 6.67 ± 4.8 | 9.67 ± 8.8 |
| Canton-S (D. melanogaster) pb3a | 0 ± 9.4 | -2.83 ± 8.3 | 15.8 ± 18 | 7.5 ± 8.4 | 6.33 ± 7.3 | 2.33 ± 8.2 | 7.67 ± 9.3 |
| S. flava pb1b-like | -3.67 ± 9.3 | 2 ± 13 | -26.7 ± 21 | 97 ± 18 | -5.33 ± 20 | 9.67 ± 7.5 | -6 ± 20 |
| S. pallida pb1b-like | -5.67 ± 17 | -4.33 ± 7 | -9 ± 8.8 | 90 ± 36 | 1.33 ± 16 | 8.67 ± 28 | 0.667 ± 14 |
| S. hsui pb3b-like | -7 ± 2.1 | -2.67 ± 6.5 | -6.67 ± 6.8 | -5.67 ± 2.9 | 1.33 ± 5.8 | -2.33 ± 4.5 | -2.67 ± 5 |
| S. montana pb3b-like | -2.67 ± 9.3 | -1 ± 4.7 | 4 ± 7.7 | -3.67 ± 9.5 | 2.33 ± 11 | -1.67 ± 5.4 | -3.67 ± 8.9 |
| S. montana pb1b-like | 5 ± 7.6 | 2.33 ± 18 | -16.3 ± 10 | 109 ± 14 | 7.67 ± 11 | 24.7 ± 14 | -7 ± 20 |
| S. flava pb3b-like | 2.67 ± 5 | 0 ± 5.4 | -1 ± 27 | 14.7 ± 34 | 7.67 ± 26 | 8.33 ± 15 | 2.67 ± 6.8 |
| S. montana pb1a-like | 6.33 ± 9.6 | 0 ± 12 | 123 ± 17 | -0.333 ± 2.9 | 5.67 ± 11 | 26.3 ± 13 | 82.7 ± 34 |
| S. montana pb2a-like | 1 ± 6.5 | 177 ± 36 | 5.67 ± 14 | 1.67 ± 7.7 | 6 ± 6.3 | 6 ± 6.6 | 7.67 ± 14 |
| S. hsui pb1b-like | 1 ± 7 | -3.67 ± 6.1 | -11.7 ± 9.8 | 111 ± 24 | -4.67 ± 8.6 | 78 ± 26 | -11 ± 8.7 |
| S. montana pb3a-like | 97 ± 35 | -2.33 ± 6.9 | 5.67 ± 13 | -8.67 ± 17 | 3.33 ± 9.9 | -4.33 ± 12 | -3.33 ± 15 |
| S. flava pb2b-like | 4.33 ± 11 | -3.67 ± 6.9 | 11.7 ± 17 | 15 ± 14 | 111 ± 28 | 121 ± 31 | 10 ± 17 |
